In PubChem BioAssay (EPA / NIEHS) one finds outcome and AC50 data, which are given here for 39 compounds.

Structures are written as SMILES. “And” between values parts separate entries of the source, which are not always exact repeats. Identical values can stand only once. Records with an inconclusive call do not appear. Some compounds were tested as several samples or in several runs, with calls that do not always agree. The source made the active and inactive calls. The calls were made as follows: active = hit-call score of the fitted dose curve at least 0.9, where 1 is the maximum; inconclusive = response in the unintended direction; inactive = score below 0.9.

Sequence of Cellular tumor antigen p53 (Homo sapiens) (P04637 whole entry, looked up, the tested form may be a part): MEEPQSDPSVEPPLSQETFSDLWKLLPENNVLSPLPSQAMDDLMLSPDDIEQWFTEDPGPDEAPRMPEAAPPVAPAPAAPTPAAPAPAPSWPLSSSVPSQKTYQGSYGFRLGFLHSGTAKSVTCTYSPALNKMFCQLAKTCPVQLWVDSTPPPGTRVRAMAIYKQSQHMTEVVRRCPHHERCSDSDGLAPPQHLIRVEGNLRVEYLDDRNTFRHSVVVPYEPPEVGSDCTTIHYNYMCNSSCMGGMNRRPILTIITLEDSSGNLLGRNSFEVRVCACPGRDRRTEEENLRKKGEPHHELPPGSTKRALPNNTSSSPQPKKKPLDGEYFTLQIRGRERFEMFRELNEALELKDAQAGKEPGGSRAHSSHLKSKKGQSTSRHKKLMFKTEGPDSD

The experiment concerns the target Cellular tumor antigen p53 (Homo sapiens) (UniProt P04637). The experiment in a line: TOX21_p53_BLA_p3_ratio: Tox21 HCT-116 p53 Agonism Beta-lactamase Assay, Ratio, Phase 3 (AID 2283596). From the text:
TOX21_p53_BLA_p3 is a cell-based, single-readout assay that uses HCT116, a human intestinal cell line, […] in a 1536-well plate.TOX21_p53_BLA_p3_ratio is an assay readout measuring reporter gene via receptor activity and designed using inducible reporter (beta lactamase induction) detected with GAL4 b-lactamase reporter gene. The signal is derived from the ratio of cleaved (ch2) to uncleaved (ch1) reporter gene substrate used as the measure of target activity.Data from the assay component TOX21_p53_BLA_p3_ratio was analyzed into 1 assay endpoint. This assay endpoint, TOX21_p53_BLA_p3_ratio, was analyzed in the positive analysis fitting direction relative to DMSO as the negative control and baseline of activity. Using a type of inducible reporter, gain-of-signal activity can be used to understand changes in the reporter gene as they relate to the gene TP53. Furthermore, this assay endpoint can be referred to as a primary readout, because this assay has produced multiple assay endpoints where this ratio serves a reporter gene function to understand target activity. To generalize the intended target to other relatable targets, this assay endpoint is annotated to the DNA binding intended target family, where the subfamily is tumor suppressor.
Thawing Method: Place 14 mL of pre-warmed thaw medium into a 15 mL of conical tub. Remove the vial of cells to be thawed from liquid nitrogen and thaw rapidly by placing at 37C in a water bath with gentle agitation for 1-2 minutes. Decontaminate the vial by wiping with 70% ethanol before opening in a biological safety cabinet. Transfer the vial contents drop-wise into 14 mL of thaw medium in a sterile 15-mL conical tub. Centrifuge cells at 900 rpm for 4 minutes and resuspend in thaw medium. Transfer contents to the T75 tissue culture flask containing Thaw Medium and place flask in a humidified 37C/5% CO2 incubator. Switch to growth medium at first passage.Propagation Method: Aspirate medium, rinse once in DPBS, add 0.25% Trypsin/EDTA and swirl to coat the cell evenly. Add an equal volume of Growth Medium to inactivate Trypsin after 2-3 minutes incubation at 37C. Centrifuge cells at 900 rpm for 4 minutes and resuspend in growth medium. Cell should be passage or fed at least twice a week.Assay Protocol: Harvest cells from culture in growth medium and resuspend in assay medium. 2.2 Dispense 4000 cells/5 uL/well into 1536-well black/clear bottom plates using a Multidrop dispenser. After the cells were incubated at 37C for 5 hours, 23 nL of compounds dissolved in DMSO were transferred to the assay plate by a PinTool resulting in a 217-fold dilution. Incubate the plates for 16 hours at 37C, 5% CO2. Add 1 uL of 6X LiveBLAzer FRET B/G (CCF4-AM) Substrate Mixture to each well using a BioRAPTR dispenser and incubate the plates at room temperature for 2 hours. Measure fluorescence intensity at 460 and 530 nm emission and 405 nm excitation by an Envision detector. Data is expressed as the ratio of 460nm/530nm emissions. Add 4 uL of Cell-titer Glo to each well using BioRAPTR and incubate the plates at room temperature for 2 hours. Measure fluorescence intensity by a VewLux plate reader.
Consider `CCCCCCCCN1CCCC1=O`, for which the result was inactive.

As to `C=CCOC(=O)CCCCCC`, the result was inactive.

As for `N#Cc1cscn1`, the result was inactive.

With `CCc1cc(C(C)(C)C)c(O)c(C(C)(C)C)c1`, the outcome was inactive.

On to `C[C@@H]1CCN(C(=O)[C@H](CCCN=C(N)N)NS(=O)(=O)c2cccc3c2NC[C@H](C)C3)[C@@H](C(=O)O)C1`, for which the outcome was inactive.

`COc1ccc(N)c([N+](=O)[O-])c1`: the result was inactive.

What is called AC50 is the concentration at which the activity in the assay is half-maximal. `CC(C)=CCCC(C)CCOC=O` (stereo not given): the AC50 is 69.8 µM (active).

Consider `COc1ccc(CCC(C)=O)cc1`, for which the outcome was inactive.

`CC(C)(C)c1ccc(C(=O)O)cc1`: the result was inactive.

For the compound `Cc1ncc[nH]1`, the result was inactive.

Take `CCN(CCN)c1cccc(C)c1`: the outcome was inactive.

For the compound `Cc1cc(C)nc(NS(=O)(=O)c2ccc(N)cc2)n1`, the outcome was inactive.

Regarding `CCCCCCOC(=O)CCC`, the result was inactive.

On to `Nc1ccn([C@H]2CS[C@@H](CO)O2)c(=O)n1`, for which the result was inactive.

For `CCc1ccc(O)cc1`, the result was inactive.

As to `Cc1ccc(N)c(S(=O)(=O)O)c1`, the result was inactive.

With `FC(F)(F)COCC(F)(F)F`, the result was inactive.

Regarding `O=c1c(O)c(-c2ccc(O)cc2)oc2cc(O)cc(O)c12`, the outcome was inactive.

With `CCOc1ccc(NC(=O)CC(C)O)cc1` (stereo not given), the result was inactive.

Regarding `C=C[Si]1(C)O[Si](C)(C=C)O[Si](C)(C=C)O[Si](C)(C=C)O1` (stereo not given), the result was inactive.

With `CCN(CC)C(=O)N(CC)CC`, the outcome was inactive.

Turning to `CCCC(=O)c1ccccc1`, the result was inactive.

Turning to `Cc1c(OCC(F)(F)F)ccnc1CS(=O)c1nc2ccccc2[nH]1` (stereo not given), the result was inactive.

For the compound `C=COCCOCCOC=C`, the outcome was inactive.

For `COC(=O)c1cccnc1`, the result was inactive.

On to `CCCCCCCCCCCCCCCC(=O)OC/C=C(C)/C=C/C=C(C)/C=C/C1=C(C)CCCC1(C)C`, for which the result was inactive.

As for `CC(=O)O[C@@H]1CC2CCC1(C)C2(C)C` (stereo not given in full), the outcome was inactive.

For `CCCSc1ccc2nc(NC(=O)OC)[nH]c2c1`, the AC50 was 394 nM (active) and 199 nM (active).

With `O=C(CC(=O)c1ccccc1)c1ccccc1`, the outcome was inactive.

On to `CC(=O)Nc1ccc(C(=O)CCl)cc1`, for which the outcome was inactive and the half-maximal activity concentration (AC50) was 29.9 µM (active).

For `CCCC(=O)OC(C)(C)Cc1ccccc1`, the result was inactive.

Take `CCOC(=O)C(C#N)=C(c1ccccc1)c1ccccc1`: the outcome was inactive.

In the case of `CCCCC1CCC(O)CC1` (stereo not given), the outcome was inactive.

`CCCC(=O)C(CC)Sc1ccoc1C` (stereo not given): the outcome was inactive.

On to `OCCc1ccccc1`, for which the result was inactive.

Regarding `O=C1NC2NC(=O)NC2N1` (stereo not given), the outcome was inactive.

On to `IC(I)I`, for which the outcome was inactive.

For the compound `CCCCCc1ccco1`, the result was inactive.

For the compound `CCCCCC(C)=O`, the result was inactive.
